{
  "source": "PubChem BioAssay AID1259313",
  "about": "(Sanford-Burnham Center for Chemical Genomics, 2017)",
  "note": "Hit rate of the full screen: of about 340,000 compounds, about 8,500 (2.5%) were called active. This excerpt belongs to a sample that is enriched for actives. Values without a mark were called inactive.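 Rule for the calls: active = melting temperature shift of at least 10% of the positive control shift, at one fixed dose; inactive = the rest.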",
  "data": [
    {"test_system": "Glutamate receptor ionotropic, NMDA 3A (GRIN3A) ligand-binding domain", "test": "NR3A LBD thermal stabilization by compounds – biophysical, differential scanning fluorimetry, uHTS, primary screen (AID 1259313)", "settings": "at 25 µM, active compounds read high, 0% = protein alone, 100% = glycine-bound protein", "values": [
      {"molecule": "O=C(/C(=C/c1cccc(Cl)c1)c1nc2ccccc2[nH]1)c1ccccc1", "Tm shift relative to glycine control": "23% (active)"},
      {"molecule": "O=C(COC(=O)c1ccc2ncsc2c1)Nc1ccc(Cl)cc1", "Tm shift relative to glycine control": "-0.85%"},
      {"molecule": "O=C(COC(=O)c1c2c(nc3ccccc13)CCCC2)c1ccc(Br)s1", "Tm shift relative to glycine control": "-4.51%"},
      {"molecule": "COc1ccc(NC(=O)COC(=O)c2ccc(NS(=O)(=O)/C=C/c3ccccc3)cc2)cc1", "Tm shift relative to glycine control": "20.6% (active)"},
      {"molecule": "CN(C)/C=C(/C(=O)c1ccccc1)S(=O)(=O)c1ccc(Cl)cc1", "Tm shift relative to glycine control": "-1.01%"},
      {"molecule": "CC(Sc1sc(=S)sc1SC(C)C(=O)O)C(=O)O", "note": "(configuration not stated)", "Tm shift relative to glycine control": "3.28%"},
      {"molecule": "O=C(Nc1ccc2c(c1)OCO2)c1sc2cc(Cl)ccc2c1Cl", "Tm shift relative to glycine control": "2.38%"},
      {"molecule": "CC(=O)N(CN1C(=O)C2C3C=CC(C3)C2C1=O)c1cccc(Cl)c1", "note": "(configuration not stated)", "Tm shift relative to glycine control": "-2.44%"},
      {"molecule": "Cc1ccc(-c2nn(-c3ccccc3)cc2C(=O)NC2CCC(O)CC2)cc1", "note": "(configuration not stated)", "Tm shift relative to glycine control": "-1.68%"},
      {"molecule": "O=C(CCC(=O)NNc1nc2ccccc2c2nc(-c3ccccc3)nn12)NCCCN1CCCC1=O", "Tm shift relative to glycine control": "0.34%"},
      {"molecule": "CCCCOc1ccc(NC(=O)[C@@H]2CCCN2C(=O)C2CCN(S(=O)(=O)c3ccc(C)cc3)CC2)cc1", "Tm shift relative to glycine control": "0%"},
      {"molecule": "CN(CC(=O)Nc1cccc(F)c1)C(=O)CC1CCCC1", "Tm shift relative to glycine control": "2.89%"},
      {"molecule": "Cc1ccccc1Nc1nnc(SCC(=O)c2cc3ccccc3o2)s1", "Tm shift relative to glycine control": "-23.4%"},
      {"molecule": "COc1ccc(C(=O)COC(=O)COc2ccc(C)c(C)c2)cc1", "Tm shift relative to glycine control": "12% (active)"},
      {"molecule": "COc1cc2ccccc2cc1C(=O)Nc1ccc(S(=O)(=O)Nc2cc(C)on2)cc1", "Tm shift relative to glycine control": "-5.06%"},
      {"molecule": "O=C(Nc1ccccc1)Nc1nc2ccccc2s1", "Tm shift relative to glycine control": "26.3% (active)"},
      {"molecule": "CCN(CC(=O)Nc1cc(Cl)ccc1C)C(=O)CN1C(=O)NC2(CCCC2)C1=O", "Tm shift relative to glycine control": "0.97%"},
      {"molecule": "Cc1ccc(CNC(=O)Cn2cnc3c(NCc4ccccc4)ncnc32)o1", "Tm shift relative to glycine control": "3%"},
      {"molecule": "COc1cc(C#Cc2ccc3cc(CCCO)oc(=O)c3c2)cc(OC)c1", "Tm shift relative to glycine control": "-0.81%"},
      {"molecule": "O=C(CC1SC(N2CCOCC2)=NC1=O)Nc1ccccc1F", "note": "(configuration not stated)", "Tm shift relative to glycine control": "-1.22%"},
      {"molecule": "O=C(c1cccc(Br)c1)N1CCN(C2=NS(=O)(=O)c3ccccc32)CC1", "Tm shift relative to glycine control": "-0.26%"},
      {"molecule": "O=C(N/N=C/c1ccsc1)c1cc(O)cc(O)c1", "Tm shift relative to glycine control": "-11.7%"},
      {"molecule": "CN(C)S(=O)(=O)c1ccc(NC(=O)COC(=O)c2n[nH]c3ccccc23)cc1", "Tm shift relative to glycine control": "-2.54%"},
      {"molecule": "COc1ccc(NC(=O)c2cn(-c3ccccc3)nc2SC)cc1", "Tm shift relative to glycine control": "18.1% (active)"},
      {"molecule": "Cc1cccc(NC(=S)N2CCC(O)CC2)c1C", "Tm shift relative to glycine control": "1.31%"},
      {"molecule": "CCOC(=O)N1CCN(C(=O)c2ccccc2SCC(=O)NCC2CCCCC2)CC1", "Tm shift relative to glycine control": "0.96%"},
      {"molecule": "Cc1c(CCC(=O)O)c(=O)oc2c(C)c(OCc3ccccc3Cl)ccc12", "Tm shift relative to glycine control": "0.1%"},
      {"molecule": "CCOC(=O)c1cc2cc(C)ccc2[nH]1", "Tm shift relative to glycine control": "0.1%"},
      {"molecule": "COc1ccc(C)cc1-n1nnnc1SCc1nc2ccccc2c(=O)[nH]1", "Tm shift relative to glycine control": "0.31%"},
      {"molecule": "Oc1ccc(Br)cc1/C=N/Nc1ccccn1", "Tm shift relative to glycine control": "-22%"},
      {"molecule": "Cc1cc(NS(=O)(=O)c2ccc(NC(=S)NC(=O)c3ccc(F)cc3Cl)cc2)no1", "Tm shift relative to glycine control": "0.87%"},
      {"molecule": "CCOC(=O)c1cc2cc(-c3c(C(=O)OCC)oc4cc(O)cc(O)c4c3=O)ccc2o1", "Tm shift relative to glycine control": "22.4% (active)"},
      {"molecule": "COc1ccc(-c2cc(C(=O)Nc3ccccc3O)c3ccccc3n2)cc1", "Tm shift relative to glycine control": "21% (active)"},
      {"molecule": "CCOc1ccc(NC(=O)c2ccc(NC(=O)COC(=O)c3ccc(NC(=O)CC#N)cc3)cc2)cc1", "Tm shift relative to glycine control": "9.12%"},
      {"molecule": "Cc1ccc2cc(C)c(N3CCC(C)CC3)nc2c1", "Tm shift relative to glycine control": "3.71%"},
      {"molecule": "Cc1sc(NC(=O)c2ccc3ncsc3c2)c(C(N)=O)c1C", "Tm shift relative to glycine control": "28.4% (active)"},
      {"molecule": "N#CCC(=O)NC1CCC(CC2CCC(NC(=O)CC#N)CC2)CC1", "note": "(configuration not stated)", "Tm shift relative to glycine control": "0.51%"},
      {"molecule": "Cc1[nH]n(C(N)=S)c(=O)c1N=Nc1ccc(Cl)cc1Cl", "Tm shift relative to glycine control": "15% (active)"},
      {"molecule": "COc1ccc(/C=N/NC(=O)c2ccncc2)cc1CN1CCCc2ccccc21", "Tm shift relative to glycine control": "-8.86%"},
      {"molecule": "O=C(CN1C(=O)c2cccnc2Oc2ccc(Cl)cc21)NCCc1ccccc1", "Tm shift relative to glycine control": "0.65%"},
      {"molecule": "O=C(COc1ccc(/C=N/NC(=O)c2ccc(O)cc2)cc1)Nc1ccc([N+](=O)[O-])cc1", "Tm shift relative to glycine control": "7.26%"},
      {"molecule": "O=C(Nc1ccc(F)cc1)c1cc2c(s1)CCCC2", "Tm shift relative to glycine control": "6.13%"},
      {"molecule": "CC(C)(C)C1CCC(=NNC(=O)c2cc(-c3ccccc3)n[nH]2)CC1", "note": "(configuration not stated)", "Tm shift relative to glycine control": "-5.15%"},
      {"molecule": "COc1ccc(Oc2cn[nH]c2-c2ccc(OC)cc2O)cc1", "Tm shift relative to glycine control": "17.8% (active)"},
      {"molecule": "O=C(Nc1ccccc1)Oc1cccc2cccnc12", "Tm shift relative to glycine control": "-3.82%"},
      {"molecule": "Cc1cnc(CN(C)C(=O)C2CCC(=O)N(CCc3cccc(F)c3)C2)[nH]1", "note": "(configuration not stated)", "Tm shift relative to glycine control": "-3.25%"},
      {"molecule": "CCCN1Cc2cccc(C(=O)Nc3ccc(S(=O)(=O)N4CCCCCC4)cc3)c2C1=O", "Tm shift relative to glycine control": "-5.76%"}
    ]}
  ]
}
